Laboratory results reported in PubChem BioAssay AID2314 (National Center for Advancing Translational Sciences (NCATS), 2010).
“And” between values parts separate entries of the source, which are not always exact repeats. Equal values may be shown once. Screen size: about 300,000 compounds; about 37,000 (12%) were called active. This is one part of a sample in which actives are shown more often than they occur. A number with no mark means an inactive call. Cut-off read from the data, not from the text of the source: active = max response mostly above about 13% (no sharp cut-off); inactive = mostly below about 14%.

assay: Cycloheximide Counterscreen for Small Molecule Inhibitors of Shiga Toxin; details: cell reporter, cycloheximide protein synthesis inhibition counterscreen; hits give high values; note: read at 38.3 µM for the half of the compounds with a filed dose; 0% is about no effect

SMILES | max response
O=C(COC(=O)c1ccc(F)cc1)NCCCc1ccccc1 | -9.6%
CC(C)n1c(O)c(N=Nc2ccccn2)c2ccccc21 | 4.74%
CCOC(=O)C1(CCOc2ccccc2)CCN(Cc2cc(OC)c(O)cc2Cl)CC1 | -2.51%
Cc1ccc(C(=O)NCCNC(=O)c2cnccn2)cc1 | -0.952%
COc1ccc(OC)c(NC(=O)c2cccc(S(=O)(=O)N3CCN(C(C)=O)CC3)c2)c1 | -2.4%
Cc1ccc(F)cc1NC(=O)N1CCCN(c2ccc(C(F)(F)F)cn2)CC1 | -0.488%
NC(=O)Nc1cccc(C(F)(F)F)c1 | 0.977%
CC(C)NC(=O)COCc1cc(-c2ccc3c(c2)OCO3)on1 | 34.6% (active)
O=C(c1ccccc1)c1ccc(OCC(O)CN2CCCC2)cc1 (centres undefined) | 5.75%
CC(C)CNC(=O)C(=O)NCc1ccccc1 | -1.62%
CC(C)(c1ccccc1)c1ccc(OCCN2CCCC2)cc1 | 2.15%
Cc1ccc(CNC(=O)[C@@H](NC(=O)Cc2ccccc2)C(C)C)cc1 | 3.51%
CCN(CC)CCCNC(=O)c1cc2c(=O)[nH]c3ccc(C)cc3c2s1 | 0.225%
O=C(O)C(c1ccccc1)N1C(=O)/C(=C\c2ccc(-c3cccc(Cl)c3)o2)SC1=S (centres undefined) | 0.131%
Cc1ccc2nc(Nc3ccccc3)cc(C)c2c1 | 51.1% (active)
CC(C)c1c(C(=O)N/N=C/c2ccc(-c3ccccc3)cc2)nnn1-c1nonc1N | -10.6%
CC(CCc1ccccc1)NC(=O)c1cnc(Cl)c(Cl)c1 (centres undefined) | -1.25%
CCOC(=O)Cc1ncccc1C(=O)Nc1ccc(OC)cc1 | -1.69%
O=C(Nc1ccc(Cl)cc1)OCc1cc(-c2ccccc2)on1 | 22.5% (active)
COc1ccc(CC(=O)Nc2ccc3c(c2)CCC3)cc1S(=O)(=O)N1CCOCC1 | 1.02%
COc1ccc(OCCC(=O)c2ccc(OC)cc2)cc1 | 4.64%
COC(=O)c1sccc1NS(=O)(=O)c1ccc(F)cc1F | -6.38%
Cc1ccc(S(=O)(=O)N(Cc2cc3ccccc3[nH]c2=O)CC2CCCO2)cc1 (centres undefined) | -1.24%
CONC(=O)c1cc(OCC(F)(F)F)ccc1OCC(F)(F)F | -3.39%
O=C(Cc1ccc(Cl)c(Cl)c1)Nc1ccc(SC(F)F)cc1 | 32.1% (active)
COc1cc(OC)c(C(=O)Nc2ccccc2-c2ccccc2)cc1OC | -1.49%

SMILES | max response
O=C(CCC(=O)NNc1nc2ccccc2c2nc(-c3ccccc3)nn12)NCCCN1CCCC1=O | 10.3%
Cc1ccc2c(c1)-c1c(ssc1=S)C(C)(C)N2C(=O)CN1C(=O)c2ccccc2C1=O | -4.7%
CCn1c(C)c(C)c2cc(C(=O)N3CCN(c4cccc(C)c4C)CC3)ccc21 | -3.95%
CC1CCN(C(=O)c2ccc(S(=O)(=O)Cc3cc(F)ccc3F)c([N+](=O)[O-])c2)CC1 | 0.662%
Cc1ccc(F)cc1NC(=O)c1ccc2c(c1)OCO2 | 25.6% (active)
CCOc1ccc(NC(=O)COc2ccc(S(=O)(=O)N3CCCC3)cc2)cc1 | 1.08%
C#CCOCCOCCOCCNc1nc(N2CCN(C(=O)[C@H](CCC(=O)O)n3cc(C(N)CO)nn3)CC2)nc(N2CCN(C(=O)[C@H](CCCCN)n3cc(C(N)[C@H](C)CC)nn3)CC2)n1 (some centres undefined) | -1.6%
O=C(COC(=O)C1CCCCC1)Nc1ccc([N+](=O)[O-])cc1 | 24.8% (active)
COC(=O)c1ccc(NC(=O)c2cc3c(CO)cnc(C)c3oc2=Nc2cccc(C(N)=O)c2)cc1 | -3.69%
Cn1nccc1C(=O)N1CCCC(C(=O)c2ccc(Oc3ccccc3)cc2)C1 (centres undefined) | -1.23%
Cc1cccc(N2CCN(C(=O)CCS(=O)(=O)c3ccc4c(c3)NC(=O)C(C)S4)CC2)c1C (centres undefined) | -1.44%
COc1ncnc2sc3c(c12)CCCC3 | -0.884%
CCOC(=O)C(Cc1ccccc1)NC(=O)CCC(=O)c1ccc(OC)cc1 (centres undefined) | -1.47%
CCOc1ccc(NC(=O)CN(C)CC(=O)Nc2cccc(Cl)c2C)cc1OCC | -1.94%
COc1ccc(-c2cc(C(=O)N(C)Cc3ccccc3)c3ccccc3n2)cc1 | 10.1%
COc1ccc(C(CC(=O)c2ccccc2)S(=O)(=O)c2ccccc2)cc1 (centres undefined) | 30% (active)
N/C(=N\OC(=O)c1cc(-c2ccccc2)nc2ccccc12)c1ccncc1 | -3.22%
COC(=O)Cc1ccc(N(Cc2ccccc2F)S(=O)(=O)c2ccc(Br)cc2)cc1 | -4.43%
CCOc1cccc(-c2nnc(SCC(=O)NC3CC3)n2C)c1 | 5.85%
O=C(Nc1cccnc1)c1cc([N+](=O)[O-])ccc1Cl | -2.56%
CC(NCCc1ccc(S(N)(=O)=O)cc1)C(=O)NCc1ccccc1 (centres undefined) | 2.64%
CC(NC(=O)c1ccco1)c1ccc2c(c1)OCO2 (centres undefined) | -2.24%
COc1cccc(OC)c1OCCN1CCN(C(=O)c2ccco2)CC1 | -3.58%
O=C(c1ccc(C(F)(F)F)cc1)C1CCCN(C(=O)c2csnn2)C1 (centres undefined) | 1.58%
Cc1nc(C(=O)NCc2ccccc2)sc1C1(C)CC(c2cccnc2)=NO1 (centres undefined) | -3.23%
COc1ccccc1/C=N\Nc1cc(C)nc(-n2nc(C)cc2C)n1 | -2.45%

SMILES | max response
Cc1noc(C)c1-c1ccc2ncnc(NCc3ccc(F)c(F)c3)c2c1 | -5.05%
S=c1[nH]nc(-c2cc(-c3ccccc3)n[nH]2)n1/N=C/c1c2ccccc2cc2ccccc12 | -3.32%
CC(=O)c1c(C)[nH]c(C(=O)OCC(=O)Nc2cc(S(=O)(=O)N3CCCCC3)ccc2C)c1C | -1.55%
O=C(CN1CCCCCC1)Nc1ccc(S(=O)(=O)N2CCCCC2)cc1 | -2.88%
CC(C)Cc1ccc(C(C)C(=N)N)cc1 (centres undefined) | -2.08%
O=C(CN1CCN(C(=O)C2CCCO2)CC1)Nc1c(Cl)cccc1Cl (centres undefined) | -1.69%
CC1(c2ccc3ccccc3c2)NC(=O)NC1=O (centres undefined) | 1.06%
C[n+]1ccc(/C=C/c2c[nH]c3ccccc23)cc1 | 0.857%
COc1ccc(C2CC(c3cccs3)=NN2c2ccccc2)cc1 (centres undefined) | 41% (active)
CC(=O)c1cc(C#N)c(SCC(=O)C(C)(C)C)nc1C | 55.2% (active)
CC(=O)Nc1ccc(S(=O)(=O)NNC(=O)CCc2ccccc2)cc1 | 17.5%
CC(=O)c1sc(N/N=C/c2ccc(C(C)C)cc2)nc1C | 43% (active)
COCc1cc(C)n(CC(=O)NCC2CCCO2)c(=O)c1C#N (centres undefined) | -6.37%
CC(C(=O)Nc1ccc(F)c(F)c1F)N1CCCCCC1 (centres undefined) | -2.23%
O=C(NCc1cccs1)c1ccc2c(c1)ncn2C1CCCC1 | 31.8% (active)
Cc1nn(C)c(C)c1C(C)NC(=O)c1ccc(OC2CCN(Cc3ccccn3)CC2)cc1 (centres undefined) | -1.08%
S=C(NCCc1ccccc1)NCC1CCCO1 (centres undefined) | 29.4% (active)
CCn1c(CC(=O)Nc2ccccc2C)nnc1SCC(=O)NC1=NCCS1 | 7.82%
Cc1cc(C)c([N+](=O)[O-])cc1-c1ccc(/C=N/NC(=O)c2nonc2N)o1 | 8.92%
O=C(CC1Nc2ccccc2NC1=O)Nc1ccccc1NC(=O)CC1Nc2ccccc2NC1=O (centres undefined) | 34.5% (active)
Cc1cccc(CNS(=O)(=O)c2ccc(-c3cnc(C4CC4)o3)cc2)c1 | 18.8%
COc1ccc(C/C(N)=N/OC(=O)c2ccco2)cc1OC | 22.4% (active)
O=C(NC1CCCC1)C(c1ccc(Cl)cc1)N(C(=O)c1csnn1)C1CC1 (centres undefined) | -3.62%
O=C(NCCc1csc(-c2ccccc2)n1)c1ccccc1F | 17.6% (active)
CCc1cccc(NC(=O)C2CCCN(S(=O)(=O)c3ccc4[nH]c(=O)ccc4c3)C2)c1 (centres undefined) | 14.1%
O=C(Cn1cc(/C=N/NC(=O)c2cccc(C(F)(F)F)c2)c2ccccc21)Nc1ccc(F)cc1 | 2.04%

SMILES | max response
CC(=O)Nc1ccc(S(=O)(=O)N2N=NC3C2C2CC4C3(CN(C(=O)OC(C)(C)C)S4(=O)=O)O2)cc1 (centres undefined) | 3.73%
C[C@@H](NC(=O)OC(C)(C)C)c1nnc(S(=O)(=O)Cc2ccccc2)o1 | 15.5% (active)
Oc1ccc2ccccc2c1N=Nc1nccs1 | 11.4%
CCc1ccc2oc(=O)cc(CN3CCCCC3C)c2c1 (centres undefined) | 10.3%
COc1ccc(CCNC(=O)C2CCCN(Cc3nc(-c4cccc(Cl)c4)oc3C)C2)cc1OC (centres undefined) | 6.92%
COCCN(C(=O)C(C)C)c1nnc(-c2ccc(C(C)(C)C)cc2)s1 | 13.2%
CCOC(=O)/C=c1\s/c(=C\c2ccc(C#N)cc2)c(=O)n1CC(=O)Nc1cccc(C)c1C | -1.86%
Cc1cc(C(=O)CSc2nc(N)cc(=O)[nH]2)c(C)n1Cc1ccco1 | -1.02%
O=C(Nc1nc2c(F)cc(F)cc2s1)C1COc2ccccc2O1 (centres undefined) | 24.7% (active)
Cc1nn(C)cc1C(=O)Nc1ccccc1Br | 9.35%
Cc1ccc([N+](=O)[O-])cc1S(=O)(=O)N1CCCN(C)CC1 | -0.621%
COC(=O)c1ccc(CNC(=O)C2CCC(=O)N(Cc3ccccn3)C2)cc1 (centres undefined) | -0.637%
Cc1ccc(C)c(N2CCN(C(=O)CCc3nc4ccccc4[nH]3)CC2)c1 | -4.18%
CCNC(=O)N1CCCC(C(=O)c2ccc(-c3ccccc3)cc2)C1 (centres undefined) | 35% (active)
COc1ccc2c(c1OC)C(=O)OC2Nc1nc(-c2ccccc2)cs1 (centres undefined) | 38.5% (active)
COc1ccc(C)cc1NC(=O)CN(C)S(=O)(=O)c1ccc2c(c1)n(C)c(=O)c(=O)n2C | 0.886%
COc1ccc(C)cc1NC(=O)NCc1ccccn1 | -3.22%
O=C(NCC(=O)N(c1ccccc1)C(C(=O)NCC1CCCO1)c1ccccc1)c1cccs1 (centres undefined) | -2%
O=C1CCCCN1CCCC(=O)N1CCCC(Nc2ccc(F)cc2)C1 (centres undefined) | 2.17%
Cc1nc2ccccc2cc1OCc1ccc(F)cc1 | 37.2% (active)
NC(=O)NC(=O)CSc1nc2cc([N+](=O)[O-])ccc2n1-c1cccc(C(F)(F)F)c1 | -1.36%
Cn1c(CC2Sc3ccccc3NC2=O)nnc1SCC(=O)c1ccc(Cl)cc1 (centres undefined) | 6.52%
COc1ccc2c3c1O[C@H]1C[C@@H](O)C=C[C@@]31CCN(C)C2 | -0.885% and -4.86%
CCC(=O)Nc1ccc(C(=O)Nc2cc(C)on2)cc1 | 17.5% (active)
O=C(N/C(=C\c1ccc([N+](=O)[O-])cc1)C(=O)N1CCOCC1)c1cccc(Br)c1 | 0.841%
CCCC(C)C(=O)NCc1ccncc1 (centres undefined) | -3.47%
